The text below walks through data of PubChem BioAssay (Tox21).

Where “and” joins values, the source holds several entries; their conditions need not be identical. Identical values can stand only once. Records with an inconclusive call do not appear. A call without a number means that no potency is given here. Calls of active or inactive are those of the source. Calls follow the shape of the dose curve; as a rule, active = well fitted cell-killing curve with a large enough effect in the repeat runs; inconclusive = weak or mixed curves, or effect the other way; inactive = flat fitted curve, though single readings scatter.
Potency is read from the fitted curve at half-maximal effect.

The test can be described thus: qHTS assay to identify small molecule antagonists of the estrogen receptor alpha (ER-alpha) signaling pathway using the BG1 cell line - cell viability counter screen (AID 743081).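 Also: compound given together with 17beta-estradiol as the ER stimulus; nearly all actives have a fitted effect of over 45% in size.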 To be noted: BG1Luc4E2 viability, CellTiter-Fluor, 22 h; series mostly up to 70.3 µM.
As to `Cn1c([N+](=O)[O-])cnc1COC(N)=O`, the Potency result was “inactive”. Then `CC(C)Cc1ccccc1`, with “inactive”; and `O=[N+]([O-])C(CO)(CO)CO`, with “inactive”; and `O=S(=O)(O)CCS`, with “inactive”. Then `OC[C@@H](O)[C@@H](O)[C@H](O)[C@@H](O)CO`, with “inactive”. As to `CC1Cc2ccccc2N1NC(=O)c1ccc(Cl)c(S(N)(=O)=O)c1` (stereo not drawn), the Potency entry is “inactive”. In the case of `COC(=O)c1ccccc1O`, the Potency result is “inactive”. With `COC(=O)c1ccc(C(=O)OC)cc1`, the Potency entry is “inactive”. Then `c1ccc2ccccc2c1`, with “inactive”; and `CC(C)(CO)COC(=O)C(C)(C)CO`, with “inactive”; and `O=[N+]([O-])c1cccc(Cl)c1`, with “inactive”.

Take `CC1COc2ccccc2N1C(=O)C(Cl)Cl` (stereo not drawn): the Potency result was “inactive”.

Turning to `CCCCCCCCC`, the Potency entry was “inactive”. `Cc1cc(=O)[nH]c(C(C)C)n1`: the Potency result is “inactive”. For `Nc1c(S(=O)(=O)O)cc(Br)c2c1C(=O)c1ccccc1C2=O` the value was 27.3 µM (active); for `Nc1cc(-c2ccncc2)c[nH]c1=O`, “inactive”. As for `CCCCOCCO`, the Potency result is “inactive”.

For the compound `CC(=O)Nc1ccc(C(=O)O)cc1`, the Potency result is “inactive”. Then `COCC(=O)O`, with “inactive”. Then `C=CC(=O)OCCCCCCCC(C)C`, with “inactive”. Then `CCCCCCCCCCCCOCC1CO1` (stereo not drawn), with “inactive”. For `CCC(C)C=O` (stereo not drawn), the Potency entry is “inactive”. Consider `O=S(=O)(O)c1cc(S(=O)(=O)O)c2c(N=Nc3ccccc3)c(O)ccc2c1`, for which the Potency is 27.4 µM (active) and 30.6 µM (active). On to `CC1(C)CC(N=C=O)CC(C)(CN=C=O)C1` (stereo not drawn), for which the Potency entry was “inactive”. For the compound `Clc1cc(Cl)c(Cl)cc1Cl`, the Potency result is “inactive”.

With `O=C(Cl)c1c(Cl)c(Cl)c(C(=O)Cl)c(Cl)c1Cl`, the Potency entry is “inactive”. Then `CS(=O)(=O)c1ccc([C@@H](O)[C@@H](CO)NC(=O)C(Cl)Cl)cc1`, with “inactive”.

Regarding `C=C1C2CCC(C2)C1(C)C` (stereo not drawn), the Potency entry is “inactive”. Then `CCOC(=O)[C@H](CCc1ccccc1)N[C@@H](C)C(=O)N1Cc2ccccc2C[C@H]1C(=O)O`, with “inactive”. For `C=C(C)C(=O)OCCCCCCCCCCCC` the value was “inactive”; for `OC1CCCC1`, “inactive”. For `COCC(C)O` (stereo not drawn), the Potency entry was “inactive”. `Cc1ccc(C)c(C)c1`: the Potency entry is “inactive”. Then `O=Nc1ccc(O)cc1`, with “inactive”. Then `OCCOCCOCCOCCO`, with “inactive”; and `CCCCOCCOCCOC(=O)CCCCC(=O)OCCOCCOCCCC`, with “inactive”. For the compound `CC[Si](OC(C)=O)(OC(C)=O)OC(C)=O`, the Potency entry was “inactive”. For `OC[C@@H](O)[C@H](O)[C@H](O)[C@@H](O)CO` the value was “inactive”.
